# Measurements as given in paper PMC12350791.
# Molecular target: PRPF8 (UniProt Q6P2Q9)
# Test: cross-linking mass spectrometry
# Settings: DSBSO, in cells or nuclear extract, not told apart
# PLRG1, O43660, sequence (O43660 whole entry): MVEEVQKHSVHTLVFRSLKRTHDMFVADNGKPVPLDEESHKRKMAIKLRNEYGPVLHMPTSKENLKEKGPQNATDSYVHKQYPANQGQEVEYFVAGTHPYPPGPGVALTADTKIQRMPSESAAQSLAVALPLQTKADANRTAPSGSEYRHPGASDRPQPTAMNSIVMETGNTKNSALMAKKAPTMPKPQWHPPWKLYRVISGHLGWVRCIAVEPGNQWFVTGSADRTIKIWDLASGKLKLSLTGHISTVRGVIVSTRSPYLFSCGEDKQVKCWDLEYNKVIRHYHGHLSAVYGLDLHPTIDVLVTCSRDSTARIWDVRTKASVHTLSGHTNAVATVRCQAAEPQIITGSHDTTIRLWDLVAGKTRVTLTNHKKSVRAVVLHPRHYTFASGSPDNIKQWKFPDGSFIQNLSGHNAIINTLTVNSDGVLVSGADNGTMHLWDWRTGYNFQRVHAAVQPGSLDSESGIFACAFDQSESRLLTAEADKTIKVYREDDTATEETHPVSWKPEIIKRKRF
# USP39, Q53GS9, sequence (Q53GS9 whole entry): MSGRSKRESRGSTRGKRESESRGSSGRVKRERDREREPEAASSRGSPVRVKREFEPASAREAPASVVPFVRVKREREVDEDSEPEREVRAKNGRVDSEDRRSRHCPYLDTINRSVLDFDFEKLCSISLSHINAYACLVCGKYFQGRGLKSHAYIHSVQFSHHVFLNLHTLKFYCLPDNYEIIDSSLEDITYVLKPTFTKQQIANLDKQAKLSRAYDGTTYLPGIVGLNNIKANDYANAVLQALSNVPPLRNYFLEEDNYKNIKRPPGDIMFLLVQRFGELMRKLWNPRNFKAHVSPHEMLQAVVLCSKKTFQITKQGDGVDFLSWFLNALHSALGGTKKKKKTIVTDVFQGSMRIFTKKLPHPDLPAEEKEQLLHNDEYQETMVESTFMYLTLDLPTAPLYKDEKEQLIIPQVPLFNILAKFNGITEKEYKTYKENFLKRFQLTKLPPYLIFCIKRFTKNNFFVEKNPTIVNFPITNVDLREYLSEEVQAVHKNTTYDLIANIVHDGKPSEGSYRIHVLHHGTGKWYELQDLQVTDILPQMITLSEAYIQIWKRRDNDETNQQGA
# EFTUD2, Q15029, sequence (Q15029 whole entry): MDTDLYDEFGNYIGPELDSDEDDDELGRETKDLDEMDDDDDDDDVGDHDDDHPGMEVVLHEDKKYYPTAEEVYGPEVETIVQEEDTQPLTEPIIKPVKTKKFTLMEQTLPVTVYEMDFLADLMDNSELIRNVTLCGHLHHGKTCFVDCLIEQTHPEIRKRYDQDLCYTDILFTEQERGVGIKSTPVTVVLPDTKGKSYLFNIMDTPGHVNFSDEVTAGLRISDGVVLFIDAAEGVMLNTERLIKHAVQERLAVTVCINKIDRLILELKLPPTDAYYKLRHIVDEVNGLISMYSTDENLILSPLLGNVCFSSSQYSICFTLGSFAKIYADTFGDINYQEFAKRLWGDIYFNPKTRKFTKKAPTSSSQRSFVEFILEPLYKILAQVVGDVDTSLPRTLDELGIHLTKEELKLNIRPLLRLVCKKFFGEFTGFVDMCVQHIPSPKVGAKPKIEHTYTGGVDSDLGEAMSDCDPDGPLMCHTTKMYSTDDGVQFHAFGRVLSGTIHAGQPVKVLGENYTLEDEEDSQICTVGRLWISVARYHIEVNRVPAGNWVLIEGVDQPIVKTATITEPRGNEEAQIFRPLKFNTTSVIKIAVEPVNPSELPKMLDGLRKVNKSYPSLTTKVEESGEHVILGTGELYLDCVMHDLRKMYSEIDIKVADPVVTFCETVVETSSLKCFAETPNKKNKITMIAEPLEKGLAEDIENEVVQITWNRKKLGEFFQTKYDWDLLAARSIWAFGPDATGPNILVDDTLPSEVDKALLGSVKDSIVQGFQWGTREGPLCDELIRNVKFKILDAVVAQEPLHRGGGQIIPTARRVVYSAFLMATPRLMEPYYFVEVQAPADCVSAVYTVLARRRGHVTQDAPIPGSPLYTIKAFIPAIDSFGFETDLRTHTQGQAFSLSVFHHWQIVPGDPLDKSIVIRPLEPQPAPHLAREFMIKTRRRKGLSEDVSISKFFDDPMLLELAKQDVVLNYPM
row,Substance,cross-linked residues
1,"PLRG1, O43660",K320 - K666
2,"EFTUD2, Q15029",K405 - K218
3,"USP39, Q53GS9",K508 - K983
